aSyn 5UTR act: Activators via SNCA 5'UTR binding, MLPCN | activity score, % (tested at 7.5 µM), hits read low | alpha-synuclein 5'UTR reporter, activators screen | 7.1% of 300,000 active; in the data active = activity score below about -60%
Hits are given with their value. These entries were drawn from the full list.

Results for CN(C)c1ccc(NC(=O)c2ccc([N+](=O)[O-])cc2Cl)cc1 ?
aSyn 5UTR act: -76

How did CCOC(=O)CNC(=O)c1sc(NC(=O)c2cccc(F)c2)nc1C do in these assays?
aSyn 5UTR act: -98.4

What do the screens show for `Cc1cc(=O)[nH]c(N/N=C/c2ccc(-c3ccc(F)cc3)o2)n1`?
aSyn 5UTR act: -70

What do the screens show for `O/N=C/c1ccn(-c2ccc(Br)cc2)c1`?
aSyn 5UTR act: -84.1

What do the screens show for `COc1cccc(/C=N/n2c(=O)[nH]c3ccccc32)c1OC`?
aSyn 5UTR act: -163.7

How did COc1ccc(C(=O)Nc2nc3ccccc3c(=O)[nH]2)cc1 do in these assays?
aSyn 5UTR act: -126.6

How did CCN(CC)S(=O)(=O)c1cc(NC(=O)c2ccc(Br)s2)ccc1C do in these assays?
aSyn 5UTR act: -95

Results for CCOC(=O)c1oc2ccccc2c1NC(=O)COc1ccc(F)cc1 ?
aSyn 5UTR act: inactive

Results for Clc1ccccc1Cn1nnc2c(N3CCOCC3)nc(C3CC3)nc21 ?
aSyn 5UTR act: inactive

Results for COc1ccc(NC(=O)c2ccc(C)cc2)c(OC)c1 ?
aSyn 5UTR act: -189

Results for O=C(Nc1nccs1)C(Br)C(Br)c1ccccc1 (stereo not given) ?
aSyn 5UTR act: -75

How did CC(=O)N(C)c1nnc(-c2ccccn2)s1 do in these assays?
aSyn 5UTR act: -70.6

How did CCOC(=O)c1ccc(NC(=O)c2ccco2)cc1 do in these assays?
aSyn 5UTR act: -189

What do the screens show for `O=c1[nH]c(COc2ccc(Cl)cc2Cl)nc2ccccc12`?
aSyn 5UTR act: -189

What do the screens show for `COCCOC(=O)c1[nH]c2c(c1C)C(=O)CC(c1cccs1)C2` (stereo not given)?
aSyn 5UTR act: inactive

What do the screens show for `O=C(COc1ccccc1Cl)Nc1ccc2c(c1)OCO2`?
aSyn 5UTR act: -145

Results for c1ccc(SCCN2CCc3ccccc3C2)cc1 ?
aSyn 5UTR act: -97

How did CCc1cc2c(=O)c(-c3cscn3)coc2cc1O do in these assays?
aSyn 5UTR act: -139

Results for CCc1nc(SCc2ccc(Cl)cc2)n[nH]1 ?
aSyn 5UTR act: -49

Results for COc1ccc(CCn2c(=N)c(C(=O)NCC3CCCO3)cc3c(=O)n4cccc(C)c4nc32)cc1 (stereo not given) ?
aSyn 5UTR act: -115.8

How did C=CCn1c(O)c(N=NC(=S)Nc2ccccc2C)c2cc(S(=O)(=O)N3CCOCC3)ccc21 do in these assays?
aSyn 5UTR act: inactive

What do the screens show for `CNc1nc(-c2ccc(Cl)cc2)cs1`?
aSyn 5UTR act: -203.7

Results for Cc1ccccc1Cn1ccc(-c2ccc3c(c2)OCO3)n1 ?
aSyn 5UTR act: -129.7

How did CN(C(=O)c1ccc2c(c1)OCO2)C1CCCCC1 do in these assays?
aSyn 5UTR act: -82

Results for CCN(CC)c1ccc(CNc2ccc(Br)cn2)cc1 ?
aSyn 5UTR act: -102.7

Results for Cc1ccc2cc(NC(=O)c3ccccc3)ccc2n1 ?
aSyn 5UTR act: -84.5

How did Cc1ccccc1NC(=O)Cc1nc(CSc2nnc(-c3ccc4c(c3)OCO4)o2)cs1 do in these assays?
aSyn 5UTR act: -71.6

Results for O=C(Nc1nc2c(s1)CCc1ccccc1-2)c1ccco1 ?
aSyn 5UTR act: -140

Results for CCC1CCCCN1c1nc(-c2cccc(OC)c2O)nc2ccccc12 (stereo not given) ?
aSyn 5UTR act: -98

How did COCn1c(COc2ccc3ccccc3c2)nc2ccccc21 do in these assays?
aSyn 5UTR act: -92

Results for O=C(Nc1nccs1)c1ccc2nccnc2c1 ?
aSyn 5UTR act: -161

What do the screens show for `Nc1nnc(COc2ccc(Br)cc2Br)s1`?
aSyn 5UTR act: -98

Results for c1ccc(C2Oc3ccccc3C3CC(c4cccs4)=NN32)cc1 (stereo not given) ?
aSyn 5UTR act: -164.4

What do the screens show for `O=C(CSc1ncccn1)NCc1cccc(Cl)c1`?
aSyn 5UTR act: -65

How did COc1cccc(NC(=O)c2ccc3nc(C)sc3c2)c1 do in these assays?
aSyn 5UTR act: -238.7

How did Cc1ccc(NC(=O)CNC(=O)c2ccco2)cc1 do in these assays?
aSyn 5UTR act: -120.0

What do the screens show for `Cn1c(O)c(N=Nc2nc(-c3ccccc3)cs2)c2ccccc21`?
aSyn 5UTR act: -126.2

What do the screens show for `O=C(Oc1ccc(-c2ccccc2)cc1)N1CCOCC1`?
aSyn 5UTR act: -103.8

How did O=C(Nc1ccc(Oc2cccnc2)cc1)c1ccccc1F do in these assays?
aSyn 5UTR act: -114.7

What do the screens show for `Cc1ccc(-c2nn(-c3ccccc3)cc2C(=O)Nc2ccc(C)c(S(=O)(=O)N3CCOCC3)c2)cc1`?
aSyn 5UTR act: -110.0

Results for CS(=O)(=O)N1N=C(c2ccc3nccnc3c2)CC1c1ccccc1 (stereo not given) ?
aSyn 5UTR act: -79

How did O=C(Nc1ccc(Nc2ccccc2)cc1)Nc1ccccc1Cl do in these assays?
aSyn 5UTR act: -226.9

What do the screens show for `CCOC(=O)c1c(C)[nH]c(C(=O)N/N=C\c2ccccc2O)c1C`?
aSyn 5UTR act: inactive

How did CCc1nc(SCc2ccc(OCC(C)C)cc2)n[nH]1 do in these assays?
aSyn 5UTR act: -102

How did Cc1cccc(NC(=O)c2ccc3ccccc3n2)c1C do in these assays?
aSyn 5UTR act: -67.5

What do the screens show for `COc1ccc(-c2cc(C(=O)N3CCCc4ccccc43)no2)cc1`?
aSyn 5UTR act: -107.4

Results for Cc1ccc(N2C(=O)c3cccc4c(N)ccc(c34)C2=O)c2cccnc12 ?
aSyn 5UTR act: inactive

Results for COc1ccc(O)c(C(=O)CC(=O)c2ccccc2C)c1 ?
aSyn 5UTR act: -99.6

Results for COc1ccc(C(NC(=O)c2cccnc2)c2cc(Cl)c3cccnc3c2O)cc1OC (stereo not given) ?
aSyn 5UTR act: inactive

Results for O=C(NCCc1ccc(F)cc1)c1ccc([N+](=O)[O-])cc1 ?
aSyn 5UTR act: -78

How did CCCCC(=O)N1CCCC(c2nc(-c3cccc(OC)c3)no2)C1 (stereo not given) do in these assays?
aSyn 5UTR act: -141

How did O=C(CSc1nnc2sc3ccccc3n12)c1ccco1 do in these assays?
aSyn 5UTR act: -117.6

What do the screens show for `O=C(Nc1cc2c(cc1Br)OCCO2)c1ccco1`?
aSyn 5UTR act: -100.6

Results for COCCCN(C(C)=O)c1nc(-c2ccccc2)cs1 ?
aSyn 5UTR act: -145.9

What do the screens show for `O=C(/C=C/c1ccc2c(c1)OCCCO2)c1ccc2ccccc2c1O`?
aSyn 5UTR act: -157.8

How did CC(=O)Nc1ccccc1C(=O)C(=O)Nc1ccc(C)c(C)c1 do in these assays?
aSyn 5UTR act: -182

What do the screens show for `CC1Cc2cc(S(=O)(=O)NCc3ccccc3)ccc2N1C(=O)C1CC1` (stereo not given)?
aSyn 5UTR act: -65

How did CCc1c(C(=O)Nc2nnc(C3CC3)s2)csc1C do in these assays?
aSyn 5UTR act: -118.6

Results for CC(=O)c1sc(N/N=C\c2ccc(N(C)C)cc2)nc1C ?
aSyn 5UTR act: -135

What do the screens show for `C/C(=N\NC(=O)c1ccc2c(c1)OCO2)c1ccc(O)cc1`?
aSyn 5UTR act: -64

How did COc1cc(O)sc1C=Nc1ccc(Cl)cc1 do in these assays?
aSyn 5UTR act: -92.1

What do the screens show for `COC(=O)C(Cc1ccc(O)cc1)N1Cc2ccccc2C1=O` (stereo not given)?
aSyn 5UTR act: -144

Results for O=C(c1cccs1)N1CCN(c2nc3c(F)cc(F)cc3s2)CC1 ?
aSyn 5UTR act: -78.3

How did S=C(NN=C(C1CC1)C1CC1)Nc1ccccc1 do in these assays?
aSyn 5UTR act: -63

Results for Cc1cc(C)c2ccc(N)nc2c1O ?
aSyn 5UTR act: inactive

What do the screens show for `O=C(Nc1ccc(F)cc1)NC1CCCCC1`?
aSyn 5UTR act: -111.2

What do the screens show for `Cc1ccc(NC(=S)Nc2cccc3ccccc23)cc1F`?
aSyn 5UTR act: -86

How did CC(OC(=O)c1ccc2c(c1)OCCO2)C(=O)c1ccccc1 (stereo not given) do in these assays?
aSyn 5UTR act: -133.1

How did N#C/C(=C/c1ccncc1)c1nc2ccccc2s1 do in these assays?
aSyn 5UTR act: -89.1

Results for CCCCCCC(=O)c1c(C)[nH]c(C(=O)OCC)c1C ?
aSyn 5UTR act: -113.5

Results for O=C(Nc1nccs1)c1cncc(Br)c1 ?
aSyn 5UTR act: -145

Screens deposited in PubChem by Broad Institute.
